Here are results for 13 compounds from PubChem BioAssay (NCI).

The panel holds about 83,000 compounds, 20% with a hit somewhere; the sample as a whole holds those more often.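 Treatment: one concentration, 48 hours, 96-well format. Scoring: percent growth, with anything below 10 considered active.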 A number with no mark means an inactive call. The source made the active and inactive calls.

What all share (assay): NCI-60 one-dose screen, 48 h (100 = growth as untreated, 0 = no growth, -100 = all killed)
What all share (details): 10 µM unless noted

Experiment [1] deals with HCT-15 colon.
The test system of experiment [2] is HT29 colon.
Experiment [3] relates to SNB-75 CNS.
For experiment [4], the system named is U251 CNS.
Experiment [5] deals with PC-3 prostate.
The subject of experiment [6] is SK-MEL-5 melanoma.
Experiment [7] deals with UACC-62 melanoma.
Experiment [8] concerns LOX IMVI melanoma.
The subject of experiment [9] is SK-MEL-28 melanoma.
Experiment [10] relates to SNB-19 CNS.

As for `CC(C)C(NC(=O)C1(NC(=O)OCc2ccccc2)CCCC1)C(=O)O` (stereo not drawn), the growth in experiment [1] was 112%; in experiment [2], 105%; in [3], 92.3%; in experiment [4] it was 86.7%; in experiment [5], 102%; in [6], 102%. The values for the growth in experiment [7], in [8] and in [9] were 106%, 90.2% and 107%, respectively.
Regarding `COc1ccc(Nc2nnc(SCc3ccccc3F)s2)cc1`, the growth in [1] was 103%; in experiment [2] it was 116%; in experiment [3], 102%; in [4], 104%; in experiment [5] it was 85.6%; in experiment [6], 104%. In addition, the growth is 74.8% in experiment [7], 104% in experiment [8] and 109% in experiment [9].
For `N/C(=N\c1nc2ccccc2s1)NC(=O)Nc1cccc(Cl)c1`, the growth was 17.9% in experiment [1]; 10.2% in experiment [2]; 13.7% in experiment [3]; 26.1% in experiment [4]; 42.4% in [5]; 32.3% in experiment [6]. For the same compound, the values for the growth in experiment [7] and in [9] were 25.8% and 60.1%, respectively.
With `COc1cc(CCC[P+](c2ccccc2)(c2ccccc2)c2ccccc2)cc2c1OCO2`, the growth was 106% in experiment [1]; 79.3% in [2]; 12.7% in experiment [3]; 23.9% in experiment [4]; 16.7% in experiment [5]; -41.2% (active) in experiment [6]. Also, the growth was 32% in [8] and 27.1% in experiment [9].
As to `COc1ccc(C(=NN=C(N)N)c2ccc(OC)cc2)cc1`, the growth is 69.1% in experiment [1]; 15.4% in experiment [2]; -5.63% (active) in experiment [3]; 39.4% in [4]; 30.6% in experiment [5]; 13.9% in [6]. For the same compound, the growth is 52.6% in [7], 15.8% in experiment [8] and 59% in experiment [9].
Take `O=C(COc1ccc(/C=C2\Oc3ccccc3C2=O)cc1)Nc1nc2c(s1)CCCC2`: the growth in [1] was 89.7%; in experiment [2], 30.2%; in experiment [3] it was -76.6% (active); in experiment [4], -44.4% (active); in experiment [5], 12.3%; in experiment [6], 103%. Further, the growth in [7] was 75.6%; in experiment [8] it was -57.3% (active); in [9], 117%.
With `CC(C)Sc1nc(NNC(N)=S)c(C#N)c(-c2ccc(F)cc2)n1`, the growth is 95.9% in experiment [1]; 115% in experiment [2]; 97% in [10]; 95% in experiment [4]; 102% in experiment [5]; 93.3% in experiment [6]. In [7], the growth is 91.1%.
With `C#CCOc1nc(C)cc(C)c1C#N`, the growth in [1] was 96%; in experiment [2], 107%; in [3], 79.6%; in [4] it was 98.1%; in [5] it was 140%; in experiment [6], 98.9%. The growth in experiment [7] was 93.5%; in experiment [8] it was 97.4%; in experiment [9], 111%.
For the compound `C[C@]12CC[C@@H]3c4cc(OC(F)F)c(O)cc4CC[C@H]3[C@@H]1CC[C@@H]2OS(N)(=O)=O`, the growth in experiment [1] was 26.6%; in [2], 19.5%; in experiment [3], -8.09% (active); in experiment [4], 30%; in [5], 26.7%; in [6], 0.18% (active). Further, the growth was 48% in experiment [7], 40.4% in experiment [8] and 57.4% in [9].
Consider `C[C@H](NC(=O)[C@@H]1CSSC[C@@H](NC(=O)c2nc3ccccc3cc2O)C(=O)NCC(=O)N1C)c1ccccc1`, for which the growth in [1] is 42.1%; in experiment [2] it was -28.2% (active); in experiment [3], 80.3%; in experiment [4] it was -7.49% (active); in experiment [5], 54.7%; in experiment [6], 0.825% (active). For the same compound, the values for the growth in [7], in [8] and in experiment [9] were 16.7%, -74.5% (active) and 33.9%, respectively.
Take `C=C(C)[C@@H]1CC=C2c3sc(-c4ccc(C)cc4)nc3C[C@@H](C)[C@]2(C)C1`: the growth in experiment [1] is 104%; in [2], 98.8%; in experiment [3], 87.4%; in experiment [4], 97.5%; in [5] it was 95.5%; in experiment [6], 101%. For the same compound, the values for the growth in experiment [7], in experiment [8] and in [9] were 93.2%, 95.3% and 103%, respectively.
As for `CCc1ccccc1-n1c(N)c(C#N)c(-c2ccc(N(C)C)cc2)c(C#N)c1=O`, the growth in experiment [1] is 97.7%; in experiment [2], 101%; in [3], 88.3%; in experiment [4], 91.1%; in experiment [5], 82.6%; in [6], 86.5%. The growth is 88% in experiment [7], 92.7% in experiment [8] and 100% in [9].
`COc1cc(/C=C/C(=O)N2CCN(C(=O)c3cc(OC)c(OC)c(OC)c3)CC2)ccc1OCCCN1C(=O)c2cccc3cccc(c23)C1=O`: the growth in experiment [1] was 72%; in [2], 91.8%; in [10] it was 99.5%; in experiment [4], 83.4%; in experiment [5], 25.5%; in experiment [6] it was 75.5%. The growth in experiment [7] was 64.3%; in experiment [8], 68.8%; in [9], 81.9%.
